The source of these data is PubChem BioAssay (EPA / NIEHS).

Broadly, the AC50 is the concentration at which the activity in the assay is half-maximal.

Results filed as inconclusive are left out. Active and inactive are the calls of the source. Rule for the calls, unless noted: active = hit-call score of the fitted dose curve at least 0.9, where 1 is the maximum; inconclusive = response in the unintended direction; inactive = score below 0.9.

The target in experiment [1] is Estrogen receptor (Homo sapiens) (UniProt P03372). As to the kind of experiment: OT_ERa_GFPERaERE_0480: Odyssey Thera (OT) 8-hour HeLa Transcription Induction Assay for Estrogen Receptor (AID 2283381; active = hit-call score of the fitted dose curve at least 0.9, where 1 is the maximum; inactive = score below 0.9). In short, it runs like this:
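HeLa cells expressing GFP reporter under estrogen response element, imaged 8 h after dosing. GFP induction quantified by high-content fluorescence microscopy image analysis; gain of signal fitted versus DMSO.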

Experiment [2] shares this target. As to the kind of experiment: OT_ERa_GFPERaERE_0120: Odyssey Thera (OT) 2-hour HeLa Transcription Induction Assay for Estrogen Receptor (AID 2283382). In short, it runs like this:
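HeLa cells were dosed for 2 h, then GFP reporter induction was quantified by fluorescence microscopy with high-content image analysis. Gain of signal fitted against DMSO baseline.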

Experiment [3] has as its target Retinoic acid receptor RXR-alpha (Homo sapiens) (UniProt P19793). As to the kind of experiment: OT_NURR1_NURR1RXRa_1440: Odyssey Thera (OT) 24-hour HEK293T Protein Complementation Assay for Nurr1/retinoid X receptor (RXR) (AID 2283386). In short, it runs like this: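 HEK293T protein-fragment complementation of Nurr1 and RXRα fused to reporter fragments; compounds 24 h. Fluorescence gain from reconstituted reporter fitted versus DMSO.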

In experiment [4] the target is Peroxisome proliferator-activated receptor gamma (Homo sapiens) (UniProt P37231). As to the kind of experiment: OT_PPARg_PPARgSRC1_0480: Odyssey Thera (OT) 8-hour Protein-Complementation Assay for Peroxisome Proliferator-activated Receptor Gamma / SRC-1 Co-activator (AID 2283387).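 Note: nuclear to cytoplasmic split Venus YFP fluorescence ratio reporting PPARg SRC-1 interaction.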 In short, it runs like this: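 Protein-fragment complementation in HEK293T: Venus YFP halves (residues 1-158, 159-239, mutated to IFP1/IFP2) fused to PPARg/SRC-1. 8 h exposure; N/C ratio at 488 nm; DMSO negative control.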
Sequence of Peroxisome proliferator-activated receptor gamma (Homo sapiens) (P37231 whole entry, looked up, the tested form may be a part): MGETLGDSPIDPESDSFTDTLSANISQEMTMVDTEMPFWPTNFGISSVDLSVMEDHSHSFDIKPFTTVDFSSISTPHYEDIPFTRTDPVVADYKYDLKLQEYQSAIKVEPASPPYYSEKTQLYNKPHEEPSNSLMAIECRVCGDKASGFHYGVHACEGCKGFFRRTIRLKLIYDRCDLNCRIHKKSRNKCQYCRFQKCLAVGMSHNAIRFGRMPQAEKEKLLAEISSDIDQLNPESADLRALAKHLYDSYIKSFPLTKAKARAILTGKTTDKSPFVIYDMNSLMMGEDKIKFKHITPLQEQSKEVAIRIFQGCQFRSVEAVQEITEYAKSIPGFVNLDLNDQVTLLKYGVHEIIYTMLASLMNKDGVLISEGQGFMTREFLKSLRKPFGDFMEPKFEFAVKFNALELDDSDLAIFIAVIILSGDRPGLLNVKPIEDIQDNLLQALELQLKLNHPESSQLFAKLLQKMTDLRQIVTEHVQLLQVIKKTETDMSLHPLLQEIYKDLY

For experiment [5] the target is unchanged. As to the kind of experiment: OT_PPARg_PPARgSRC1_1440: Odyssey Thera (OT) 24-hour Protein-Complementation Assay for Peroxisome Proliferator-activated Receptor Gamma/ SRC-1 Co-activator (AID 2283388).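 Note: nuclear to cytoplasmic ratio of reconstituted Venus YFP fluorescence in fixed imaged cells.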 In outline: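 Protein-fragment complementation between PPARg and coactivator SRC-1 was measured by fluorescence imaging in transiently transfected HEK293T cells after 24 h treatment. Signal was quantified as N/C ratio in the 488 nm channel, with DMSO as negative control.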

Read-out in experiment [6]: Tumor necrosis factor receptor superfamily member 6 (Homo sapiens) (UniProt P25445)
As to the kind of experiment: LTEA_HepaRG_FAS: Life Technologies and Expression Analysis (LTEA) Assay for Fas cell surface death receptor (FAS) using HepaRG (AID 2283447; active = hit-call score of the fitted dose curve at least 0.9, where 1 is the maximum; inactive = score below 0.9). The conditions noted are these: mRNA level, 48 h; actives raise or lower the signal. In outline: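 Differentiated human HepaRG cells, pre-cultured 48 h, were exposed in duplicate for 48 h to 8-point half-log concentrations (top 100 uM, 0.5% DMSO) in serum-free induction medium; FAS mRNA measured by qRT-PCR, normalized to ACTB/GAPDH/POLR2A, bidirectional fit versus DMSO.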

Read-out in experiment [7]: Fatty acid synthase (Homo sapiens) (UniProt P49327)
As to the kind of experiment: LTEA_HepaRG_FASN: Life Technologies and Expression Analysis (LTEA) Assay for Fatty Acid Synthase (FASN) using HepaRG (AID 2283448; active = hit-call score of the fitted dose curve at least 0.9, where 1 is the maximum; inactive = score below 0.9). The conditions noted are these: mRNA level, 48 h; actives raise or lower the signal. In short, it runs like this: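 Differentiated HepaRG cells in serum-free induction medium exposed 48 h in duplicate to eight half-log concentrations, top 100 uM, 0.5% DMSO. FASN mRNA by qRT-PCR normalised to ACTB, GAPDH, POLR2A; bidirectional fit versus DMSO.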

Experiment [8] in a line: CEETOX_H295R_11DCORT: CeeTox H295R High-throughput Steroidogenesis Assay for 11-Deoxycortisol (11DCORT) (AID 2283432; active = hit-call score of the fitted dose curve at least 0.9, where 1 is the maximum; inactive = score below 0.9). Particulars: actives raise or lower the signal. In short, it runs like this: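 Adrenal carcinoma line H295R, run per OECD 456 with minor changes, was forskolin-stimulated (10 uM, 48 h) before a 48 h chemical exposure at 0.1% DMSO. Secreted 11-deoxycortisol was quantified by HPLC-MS/MS.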

The nature of experiment [9]: CEETOX_H295R_OHPREG: CeeTox H295R High-throughput Steroidogenesis Assay for OH-Pregnenolone (OHPREG) (AID 2283434; active = hit-call score of the fitted dose curve at least 0.9, where 1 is the maximum; inactive = score below 0.9). Particulars: actives raise or lower the signal. In outline:
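Human adrenal H295R cells were prestimulated 48 h with 10 uM forskolin, then exposed 48 h to chemical in 0.1% DMSO. Medium 17alpha-hydroxypregnenolone was quantified by HPLC-MS/MS after MTBE extraction; bidirectional fitting versus DMSO baseline.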

The nature of experiment [10]: CEETOX_H295R_OHPROG: CeeTox H295R High-throughput Steroidogenesis Assay for OH-Progesterone (OHPROG) (AID 2283435; active = hit-call score of the fitted dose curve at least 0.9, where 1 is the maximum; inactive = score below 0.9). The conditions noted are these: actives raise or lower the signal. In outline:
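H295R adrenal cells prestimulated 48 h with 10 uM forskolin, then exposed 48 h to chemical (0.1% DMSO final). 17alpha-hydroxyprogesterone in medium quantified by HPLC-MS/MS; bidirectional fit versus DMSO, with MTT viability measured in the same wells.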

A short description of experiment [11]: CEETOX_H295R_CORTISOL: CeeTox H295R High-throughput Steroidogenesis Assay for Cortisol (AID 2283438; active = hit-call score of the fitted dose curve at least 0.9, where 1 is the maximum; inactive = score below 0.9;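 note: cortisol secreted into medium quantified by LC-MS/MS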). Particulars: actives raise or lower the signal. In short, it runs like this:
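Forskolin-primed H295R cells (10 uM, 48 h) treated 48 h with test chemical in 0.1% DMSO. Cortisol in medium quantified by MTBE extraction and HPLC-MS/MS; bidirectional fit vs DMSO, MTT viability in same wells.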

Experiment [12] is described as follows: CEETOX_H295R_DOC: CeeTox H295R High-throughput Steroidogenesis Assay for DOC (AID 2283439; active = hit-call score of the fitted dose curve at least 0.9, where 1 is the maximum; inactive = score below 0.9). The conditions noted are these: actives raise or lower the signal. In short, it runs like this:
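H295R cells prestimulated 48 h with 10 uM forskolin, then exposed 48 h to test chemical (0.1% DMSO final). Medium 11-deoxycorticosterone measured by HPLC-MS/MS after MTBE extraction; bidirectional fit vs DMSO, viability checked by MTT in same wells.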

Experiment [13] in a line: CEETOX_H295R_ESTRADIOL: CeeTox H295R High-throughput Steroidogenesis Assay for Estradiol (AID 2283440; active = hit-call score of the fitted dose curve at least 0.9, where 1 is the maximum; inactive = score below 0.9;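 note: estradiol secreted into medium quantified by LC-MS/MS after dansyl derivatisation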). The conditions noted are these: actives raise or lower the signal. In outline: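 Estradiol secreted into the medium was measured by tandem mass spectrometry after liquid-liquid extraction and dansylation. Human H295R cells had been forskolin-primed (10 uM, 48 h) before a 48 h chemical exposure with 0.1% DMSO.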

A short description of experiment [14]: CEETOX_H295R_ESTRONE: CeeTox H295R High-throughput Steroidogenesis Assay for Estrone (AID 2283441; active = hit-call score of the fitted dose curve at least 0.9, where 1 is the maximum; inactive = score below 0.9;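 note: estrone secreted into medium measured by LC-MS/MS after dansyl derivatization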). Particulars: actives raise or lower the signal. In short, it runs like this:
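H295R cells prestimulated 48 h with 10 uM forskolin, then exposed 48 h to chemicals in 0.1% DMSO final; estrone in medium extracted with MTBE, dansyl-derivatized, quantified by HPLC-MS/MS; bidirectional fitting versus DMSO, viability by MTT.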

Experiment [15] can be described thus: CEETOX_H295R_PROG: CeeTox H295R High-throughput Steroidogenesis Assay for Progesterone (PROG) (AID 2283442; active = hit-call score of the fitted dose curve at least 0.9, where 1 is the maximum; inactive = score below 0.9;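 for AC50: human H295R adrenal cells primed with 10 µM forskolin before dosing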). The conditions noted are these: actives raise or lower the signal. In short, it runs like this: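 Steps: seed H295R cells and let them adhere overnight; prime 48 h with 10 uM forskolin; dose with compound in DMSO at 0.1% final for 48 h; extract medium steroids with MTBE; measure progesterone by LC-MS/MS. MTT viability was run in the same wells.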

Experiment [16] concerns the target Bile acid receptor (Homo sapiens) (UniProt Q96RI1). As to the kind of experiment: OT_FXR_FXRSRC1_1440: Odyssey Thera (OT) 24-hour HEK293T Protein-Complementation Assay for Farnesoid X receptor/SRC-1 Co-activator (AID 2283384). In short, it runs like this: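 HEK293T cells, 24 h after chemical dosing. FXR–SRC-1 coactivator interaction read as fluorescence from protein-fragment complementation of a split reporter. Gain of signal fitted against DMSO baseline.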

Experiment [17] has as its target Retinoic acid receptor RXR-alpha (Homo sapiens) (UniProt P19793). As to the kind of experiment: OT_NURR1_NURR1RXRa_0480: Odyssey Thera (OT) 8-hour HEK293T Protein Complementation Assay for Nurr1/retinoid X receptor (RXR) (AID 2283385). In outline: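 HEK293T cells expressing Nurr1 and RXRα fused to reporter fragments (protein-fragment complementation); fluorescence measured 8 h after dosing. Gain of signal fitted relative to DMSO.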

The target in experiment [18] is Estrogen receptor beta (Homo sapiens) (UniProt Q92731). As to the kind of experiment: OT_ER_ERbERb_1440: Odyssey Thera (OT) 24-hour HEK293T Protein-Complementation Assay for Estrogen Receptor-beta/-beta Homodimer (AID 2283380).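 Note: fluorescence gain from ER beta LBD homodimer complementation read by laser scanning cytometry; scored as signal increase over DMSO baseline for both agonists and antagonists.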 In short, it runs like this:
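HEK293T cells stably expressing human ER-beta LBD (aa 310-547) PCA homodimer pair, dosed 24 h; formaldehyde-fixed, Draq5-stained. Readout: increase in nuclear (agonist) or nuclear plus cytoplasmic (antagonist) fluorescence intensity versus DMSO, gain-of-signal fitting.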

Sequence of Estrogen receptor (Homo sapiens) (P03372 whole entry, looked up): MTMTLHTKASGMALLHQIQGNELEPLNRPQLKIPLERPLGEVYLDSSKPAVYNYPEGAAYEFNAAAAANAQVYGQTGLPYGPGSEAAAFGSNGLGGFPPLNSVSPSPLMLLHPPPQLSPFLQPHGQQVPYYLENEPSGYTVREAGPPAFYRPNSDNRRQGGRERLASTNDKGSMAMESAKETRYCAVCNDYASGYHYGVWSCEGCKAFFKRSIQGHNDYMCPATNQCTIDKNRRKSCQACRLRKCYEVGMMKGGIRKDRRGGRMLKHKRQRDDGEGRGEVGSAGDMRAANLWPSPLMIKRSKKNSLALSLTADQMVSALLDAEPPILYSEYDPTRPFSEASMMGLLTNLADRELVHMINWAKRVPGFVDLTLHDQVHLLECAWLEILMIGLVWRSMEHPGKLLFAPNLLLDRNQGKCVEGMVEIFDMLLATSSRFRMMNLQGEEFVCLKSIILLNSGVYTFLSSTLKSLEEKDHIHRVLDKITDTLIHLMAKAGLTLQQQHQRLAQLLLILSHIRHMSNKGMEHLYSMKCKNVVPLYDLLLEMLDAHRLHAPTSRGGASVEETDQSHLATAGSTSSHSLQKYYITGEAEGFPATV
Sequence of Fatty acid synthase (Homo sapiens) (P49327 whole entry, looked up): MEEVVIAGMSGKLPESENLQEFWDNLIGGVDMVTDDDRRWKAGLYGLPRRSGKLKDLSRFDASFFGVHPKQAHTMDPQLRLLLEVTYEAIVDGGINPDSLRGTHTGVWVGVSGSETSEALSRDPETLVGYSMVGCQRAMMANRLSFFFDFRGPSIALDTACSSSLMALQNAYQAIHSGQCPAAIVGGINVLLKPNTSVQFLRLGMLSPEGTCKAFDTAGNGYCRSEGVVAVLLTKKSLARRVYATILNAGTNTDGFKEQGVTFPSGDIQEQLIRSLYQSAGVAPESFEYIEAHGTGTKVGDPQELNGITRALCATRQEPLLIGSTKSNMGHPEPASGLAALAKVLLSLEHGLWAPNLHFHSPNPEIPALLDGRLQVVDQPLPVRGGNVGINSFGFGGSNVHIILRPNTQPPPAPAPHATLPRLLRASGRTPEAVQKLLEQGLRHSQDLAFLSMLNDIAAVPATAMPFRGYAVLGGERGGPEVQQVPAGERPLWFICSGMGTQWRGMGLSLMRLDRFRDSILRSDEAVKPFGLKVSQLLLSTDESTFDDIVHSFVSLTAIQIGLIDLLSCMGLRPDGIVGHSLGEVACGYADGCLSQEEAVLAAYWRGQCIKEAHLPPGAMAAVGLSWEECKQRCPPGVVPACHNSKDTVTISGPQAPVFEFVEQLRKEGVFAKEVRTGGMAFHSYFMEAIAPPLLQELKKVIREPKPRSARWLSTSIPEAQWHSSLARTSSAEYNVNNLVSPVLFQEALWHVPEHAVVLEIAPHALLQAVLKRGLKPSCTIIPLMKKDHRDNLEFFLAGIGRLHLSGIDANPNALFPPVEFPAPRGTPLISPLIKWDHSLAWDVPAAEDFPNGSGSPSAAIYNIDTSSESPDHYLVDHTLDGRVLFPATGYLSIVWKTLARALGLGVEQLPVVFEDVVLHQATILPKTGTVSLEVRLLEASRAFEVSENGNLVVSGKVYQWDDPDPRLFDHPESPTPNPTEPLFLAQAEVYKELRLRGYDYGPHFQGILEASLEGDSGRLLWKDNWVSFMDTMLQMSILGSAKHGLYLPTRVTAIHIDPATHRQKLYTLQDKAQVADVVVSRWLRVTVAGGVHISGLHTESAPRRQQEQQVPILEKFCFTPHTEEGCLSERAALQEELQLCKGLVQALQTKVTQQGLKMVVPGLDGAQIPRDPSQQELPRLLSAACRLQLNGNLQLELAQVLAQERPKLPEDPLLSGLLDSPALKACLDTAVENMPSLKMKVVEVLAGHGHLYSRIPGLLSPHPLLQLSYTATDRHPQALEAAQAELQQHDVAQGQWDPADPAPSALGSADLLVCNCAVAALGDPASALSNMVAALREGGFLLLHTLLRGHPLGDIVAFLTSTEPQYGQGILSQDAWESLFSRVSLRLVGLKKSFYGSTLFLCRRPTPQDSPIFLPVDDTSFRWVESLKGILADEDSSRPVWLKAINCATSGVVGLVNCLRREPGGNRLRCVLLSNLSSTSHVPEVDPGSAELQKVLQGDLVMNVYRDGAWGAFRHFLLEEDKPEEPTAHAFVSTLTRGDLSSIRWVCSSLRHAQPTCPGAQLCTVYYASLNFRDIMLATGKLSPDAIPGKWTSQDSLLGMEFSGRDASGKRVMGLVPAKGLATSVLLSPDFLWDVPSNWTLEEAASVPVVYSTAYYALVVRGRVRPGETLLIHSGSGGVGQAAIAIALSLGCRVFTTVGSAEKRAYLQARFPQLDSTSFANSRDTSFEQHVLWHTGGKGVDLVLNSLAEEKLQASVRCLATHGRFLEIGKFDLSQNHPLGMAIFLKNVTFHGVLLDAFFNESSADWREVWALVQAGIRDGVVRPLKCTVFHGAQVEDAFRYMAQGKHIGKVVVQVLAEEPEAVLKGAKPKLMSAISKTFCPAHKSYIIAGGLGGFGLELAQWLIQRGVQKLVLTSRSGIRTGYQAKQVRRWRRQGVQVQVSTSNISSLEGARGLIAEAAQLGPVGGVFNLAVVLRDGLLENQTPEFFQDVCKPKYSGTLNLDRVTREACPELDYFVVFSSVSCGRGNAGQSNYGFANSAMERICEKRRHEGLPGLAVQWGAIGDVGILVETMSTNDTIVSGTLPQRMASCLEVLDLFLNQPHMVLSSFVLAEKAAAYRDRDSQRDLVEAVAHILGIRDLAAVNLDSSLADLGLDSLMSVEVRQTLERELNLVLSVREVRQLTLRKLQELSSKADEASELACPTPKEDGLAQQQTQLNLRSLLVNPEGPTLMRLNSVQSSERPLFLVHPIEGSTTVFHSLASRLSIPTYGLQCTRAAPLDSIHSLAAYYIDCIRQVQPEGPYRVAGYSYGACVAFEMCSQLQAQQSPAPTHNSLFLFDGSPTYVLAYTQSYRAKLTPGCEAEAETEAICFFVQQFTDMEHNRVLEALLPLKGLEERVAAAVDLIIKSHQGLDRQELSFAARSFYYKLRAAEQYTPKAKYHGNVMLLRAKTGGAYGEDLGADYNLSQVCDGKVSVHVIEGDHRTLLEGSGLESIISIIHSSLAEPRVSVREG
Sequence of Retinoic acid receptor RXR-alpha (Homo sapiens) (P19793 whole entry, looked up, the tested form may be a part): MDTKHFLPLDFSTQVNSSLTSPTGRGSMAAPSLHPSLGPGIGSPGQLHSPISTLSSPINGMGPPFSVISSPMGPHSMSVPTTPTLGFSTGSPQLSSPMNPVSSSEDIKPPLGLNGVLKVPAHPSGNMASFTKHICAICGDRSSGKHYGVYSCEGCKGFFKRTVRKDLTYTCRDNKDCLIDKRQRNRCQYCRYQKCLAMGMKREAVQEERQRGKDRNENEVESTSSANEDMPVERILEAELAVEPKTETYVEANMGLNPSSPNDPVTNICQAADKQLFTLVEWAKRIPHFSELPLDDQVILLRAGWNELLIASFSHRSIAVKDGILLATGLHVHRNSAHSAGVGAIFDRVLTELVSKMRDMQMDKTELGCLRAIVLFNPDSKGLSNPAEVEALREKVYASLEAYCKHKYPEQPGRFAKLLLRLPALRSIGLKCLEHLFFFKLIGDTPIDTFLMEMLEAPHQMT
Sequence of Bile acid receptor (Homo sapiens) (Q96RI1 whole entry, looked up, the tested form may be a part): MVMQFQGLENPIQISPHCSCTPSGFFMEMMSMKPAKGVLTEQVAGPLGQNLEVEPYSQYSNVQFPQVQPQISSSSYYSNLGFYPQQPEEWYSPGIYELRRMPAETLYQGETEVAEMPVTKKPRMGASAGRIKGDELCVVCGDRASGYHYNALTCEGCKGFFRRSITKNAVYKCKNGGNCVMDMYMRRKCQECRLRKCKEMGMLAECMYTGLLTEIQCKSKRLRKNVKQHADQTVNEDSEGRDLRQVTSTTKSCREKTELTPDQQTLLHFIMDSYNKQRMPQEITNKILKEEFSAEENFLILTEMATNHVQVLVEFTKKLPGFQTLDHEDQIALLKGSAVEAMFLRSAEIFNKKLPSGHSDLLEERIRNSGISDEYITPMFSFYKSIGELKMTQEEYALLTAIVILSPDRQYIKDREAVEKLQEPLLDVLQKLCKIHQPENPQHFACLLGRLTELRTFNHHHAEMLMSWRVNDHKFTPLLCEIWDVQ
Sequence of Estrogen receptor beta (Homo sapiens) (Q92731 whole entry, looked up, the tested form may be a part): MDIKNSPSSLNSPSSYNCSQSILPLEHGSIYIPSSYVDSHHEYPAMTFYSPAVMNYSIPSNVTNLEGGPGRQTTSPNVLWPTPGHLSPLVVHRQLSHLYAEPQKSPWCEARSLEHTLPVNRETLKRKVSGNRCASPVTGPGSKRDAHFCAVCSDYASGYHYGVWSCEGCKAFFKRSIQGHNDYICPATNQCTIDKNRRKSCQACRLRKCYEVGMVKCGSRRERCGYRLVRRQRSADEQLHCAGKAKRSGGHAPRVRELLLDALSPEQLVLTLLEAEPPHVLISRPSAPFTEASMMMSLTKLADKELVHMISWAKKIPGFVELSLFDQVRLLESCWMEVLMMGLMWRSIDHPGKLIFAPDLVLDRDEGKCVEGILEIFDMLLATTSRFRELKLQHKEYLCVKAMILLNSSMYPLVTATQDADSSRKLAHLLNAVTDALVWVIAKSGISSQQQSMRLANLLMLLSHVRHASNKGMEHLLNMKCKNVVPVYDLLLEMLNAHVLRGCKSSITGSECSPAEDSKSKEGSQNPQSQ

Turning to `CCCCCCCCCCCCCCCC`, the outcome in experiment [1], in [2], in experiment [3], in [4], in experiment [5] and in [6] was inactive. Further, the compound was called inactive in experiment [7].

In the case of `c1cc(-c2ccncc2)ccn1`, the outcome in experiment [1], in [2], in experiment [3], in [4], in experiment [5] and in [8] was inactive. The compound was called inactive in [9], in experiment [10], in experiment [11], in experiment [12], in [13] and in experiment [14]. Moreover, the compound was classed as inactive in experiment [15], in experiment [6] and in [7].

Take `CC1(C)CC(N=C=O)CC(C)(CN=C=O)C1` (configuration not stated): the call in [1], in [2], in experiment [16], in experiment [17], in experiment [3] and in experiment [4] was inactive. For the same compound, the call in [5], in experiment [9], in [10], in [15] and in experiment [6] was inactive. The concentration at half-maximal activity (AC50) in experiment [7] is 69.7 µM (active).

For `CN1CCN(Cc2cc(-c3ccc4[nH]c(=O)oc4c3)co2)[C@@H](c2ccc(F)cc2)C1`, the concentration at half-maximal activity (AC50) was 10.1 µM (active) in experiment [17], 4.56 µM (active) in experiment [10] and 14.1 µM (active) in [15]. The result in [4], in experiment [5], in experiment [8], in [9], in experiment [11] and in experiment [12] was inactive. The outcome in experiment [13], in experiment [14], in [6] and in experiment [7] was inactive.

For the compound `C=CCc1ccc(O)c(OC)c1`, the compound was classed as inactive in experiment [1], in experiment [2], in experiment [17], in experiment [4], in experiment [5] and in experiment [9]. Moreover, the compound was called inactive in [10], in [15], in [6] and in experiment [7].

Consider `CC=Cc1ccc(O)c(OC)c1`, for which the concentration at half-maximal activity (AC50) in [1] was 76.2 µM (active); in experiment [9], 37.3 µM (active). Moreover, the compound was called inactive in experiment [2], in experiment [17], in experiment [3], in experiment [4], in experiment [5] and in [10]. Further, the compound was classed as inactive in experiment [15], in [6] and in experiment [7].

With `CNCc1cc(F)ccc1Oc1ccc(Cl)c(Cl)c1`, the compound was classed as inactive in experiment [18], in experiment [4], in experiment [5] and in experiment [6]. For the same compound, the values for the AC50 in experiment [1], in [2] and in [7] were 75.6 µM (active), 70.5 µM (active) and 50 µM (active), respectively.

`OC[C@@H](O)[C@@H](O)[C@H](O)[C@H](O)CO`: the compound was classed as inactive in experiment [1], in experiment [2], in experiment [17], in experiment [3], in experiment [4] and in experiment [5]. Also, the result in experiment [6] and in experiment [7] was inactive.

Turning to `C=CCOC(=O)c1ccccc1C(=O)OCC=C`, the compound was classed as inactive in experiment [1], in experiment [16], in [3], in [4], in [5] and in experiment [6]. Besides, the outcome in experiment [7] was inactive. For the same compound, the AC50 in experiment [2] was 69.7 µM (active).

Regarding `NCC1(Cc2noc(=O)[nH]2)CCCCC1`, the call in experiment [1], in experiment [2], in [17], in experiment [3], in experiment [4] and in [5] was inactive. In addition, the compound was classed as inactive in [6] and in experiment [7].

Take `CC1(C)NC(=O)NC1=O`: the call in [1], in experiment [2], in experiment [17], in experiment [3], in experiment [4] and in experiment [5] was inactive. Besides, the outcome in experiment [6] and in experiment [7] was inactive.
